Screen size: about 48,000 compounds; about 13,000 (27%) showed an effect of 50% or more. Some of the results follow.
Tested on: Wolbachia pipientis
Experiment: Anti-Wolbachia Cell-Based Screen
Format: functional
Parameters: scale not given: in the data most compounds retested in dose-response had high values
Settings: 5 µM

Compound | Percent Effect [%]
COc1ccc(CNC2CCCc3nc(N(C)C)ncc32)c(OC)c1 (centres undefined) | 113.1
CCn1c(C)nnc1CN(C)C1CCN(CCCSC)C1 (centres undefined) | 119.6
CC(=O)Nc1nc(C2CCN(CC(N)=O)CC2)cs1 | -6.255
OCCNC1CCc2cc3c(cc21)OCCO3 (centres undefined) | -2.778
Cc1nc(NC(=O)C2CCCN(C(=O)C3CC3)C2)sc1C (centres undefined) | 22.45
CNC(=O)[C@H]1C[C@@H]2CN(C(=O)NC(C)C)C[C@H]1O2 | -20.87
CCC(C)NC(=O)Cn1ccc2c(C)nn(CC)c2c1=O (centres undefined) | 121.4
COCC(=O)N1CCC(c2cc(-c3ccc(N)nc3)cc(C)n2)CC1 | 134.8
CC(=O)N1N=C(c2ccccc2)OC1C(=O)NCCN(C(C)C)C(C)C (centres undefined) | 125.8
O=C(c1cccnc1-n1cncn1)N1CCN(CC(F)(F)F)CC1 | -6.052
CCCS(=O)(=O)N1CCOC2(CCCN(c3ncc(F)cn3)C2)C1 (centres undefined) | -2.367
Cl.N#Cc1cnc2ccccc2c1N1CCN(CCC(=O)O)CC1 | -4.307
CC(C)C(=O)N1CCCC(Cc2ncccn2)C1 (centres undefined) | 110.8
O=C(CCNc1ccc(Cl)cn1)NCc1ccncc1 | -15.58
O=C(O)C(F)(F)F.O=C(c1cnccn1)N1CCOC2(CCN(Cc3ccsc3)CC2)C1 | -59.08
CC(C)N1CCCC(C(=O)NC(C)(C)c2nnc(N)s2)C1 (centres undefined) | -13.81
Cc1nc(C2CCCC2)sc1C(N)=O | -5.82
CNCC(=O)N[C@H]1CN(c2nc(C)c3c(n2)CCCC3)C[C@@H]1C1CC1 | -22.84
CCS(=O)(=O)N1CCc2ccc(=O)n(CC3CC3)c2CC1 | -6.425
CN([C@@H]1CCC[C@@H](n2ccnc2)[C@@H]1O)S(=O)(=O)c1cn(C)cn1 | 87.13
Cn1nnc2cc(C(=O)NS(=O)(=O)c3ccc(F)cc3)ccc21 | -8.568
CC(CC#N)n1ccc(C(F)(F)F)n1 (centres undefined) | 86
COc1cc(N2CC[C@H]3O[C@@H](C(=O)NC4CCCC4)CC[C@H]32)ncn1.O=C(O)C(F)(F)F | 90.73
Cc1cc(C)nc(Nc2cc(C3CCCN(C)C3)nc(C)n2)n1.O=CO (centres undefined) | -14.01
CC(C)SCC(=O)N1Cc2cnc(-c3ccccc3)nc2C1 | 3.989

Compound | Percent Effect [%]
CC(=O)Nc1cnc(-n2ccnc2)nc1 | 0.9267
Cc1cccc(C(=O)N2C[C@@H]3[C@H](CC(=O)N4CCCC4)[C@@H]3C2)n1 | -9.844
Cc1noc(C)c1CN1CCc2ncnc(-c3ccc(F)cc3)c2CC1.O=C(O)C(F)(F)F | 85.48
Fc1ccc2c(c1)C1(CCNCC1)CC2OCC1CC1 (centres undefined) | -8.217
COCc1noc(Cn2ncn3cccc3c2=O)n1 | -2.273
Cn1c(N)nnc1SC1CCCN(c2ccccc2)C1=O (centres undefined) | -9.447
CC(C)c1noc(CCC(=O)NC(C)c2nnc3n2CCCCC3)n1 (centres undefined) | -3.569
CN(CC(=O)NCC(CCO)c1ccccc1)C(=O)OC(C)(C)C (centres undefined) | 2.407
CN1CCN(c2ccc(NS(=O)(=O)c3ccc(Cl)s3)cc2C(=O)O)CC1 | 118.1
Cc1ccsc1C(=O)N1CCN(Cc2cscn2)CC1 | 118.4
Cc1nn2cccnc2c1C(=O)NCc1ccnc(OCC2CC2)c1 | 2.843
Cc1ccc(C(=O)N2CCCC(Cn3cc(C(C)(C)N)nn3)C2)s1 (centres undefined) | -58.84
CC(CCSc1ccccc1)N1CCN(C(=O)c2cccs2)CC1 (centres undefined) | 0.564
O=C(O)C(F)(F)F.O=C(O)C(F)(F)F.c1cncc(OCC2CC3(CCN(CC4CC4)CC3)CO2)c1 (centres undefined) | -1.816
COc1cccc(CN2CCCC(Nc3cccc(F)c3)C2)c1O (centres undefined) | -12.95
CCN(C)c1ncnc2c1CCN(C(=O)c1cccn1C)CC2 | -8.14
c1cc2n(n1)CC(CNCc1ccc(OCC3CC3)nc1)CN2 (centres undefined) | 1.128
Cl.Fc1ccc(CN2CCC(c3n[nH]c4ncccc34)CC2)cc1F | 3.09
CCc1cc(N2CCCC(c3noc(CC)n3)C2)ncn1 (centres undefined) | -9.129
Cc1nc(N2CCCC2)nc2c1CN(C(C)C)CC2.O=C(O)C(F)(F)F | -22.93
Cc1nc(-c2ccccc2)ccc1C(=O)N1CCN(CCO)CC1 | 1.858
CCn1nc2c(cc1=O)CN(CCCOc1ccc(C#N)cc1)CC2 | -4.501
CC(=O)Nc1ncc(S(=O)(=O)N2CCC(C)CC2)s1 | -4.256
CCC1=N[C@@]2(CC[C@@H]3CN(CC(C)C)C[C@@H]32)C(=O)N1.O=C(O)C(F)(F)F | -10.58

Reference: ChEMBL document CHEMBL3988442, “University of Dundee, Small-Polar-MMV Screening Library” (2021)
